# Rows were chosen to be rich in hits. Some 8.3% of all compounds tested hit in one or more screens of this group.
# Chronic BCR inh: blocks chronic active B-cell receptor signaling. ABC-DLBCL IkBa-CBG/CBR reporter, luminescence ratio, 4 h. Potency, µM (series often up to 46.1 µM), for the others: at the top dose activity change, negative = inhibition, hits mostly inhibitors. actives 0.05% (n = 340,000). AID 493014; active = well fitted inhibition curve with a large enough effect in the signal ratio, with a control signal flat, not every such curve was filed as active; inconclusive = small, poorly fitted or top-dose-only effect, or effect the other way, or a change in a side signal; the % refers to the signal ratio;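 note: potency is the fitted concentration of half-maximal effect; plate controls were basal doxycycline-induced cells for no effect and cells given 10 µM MG132 for full effect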
#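 TMD8 ABC-DLBCL cells carrying doxycycline-inducible green luciferase fused to IkappaBalpha plus unfused red luciferase were exposed to compounds (up to 46 uM) for 4 hrs at 37C. Activity came from the overlap-corrected green/red luminescence ratio.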
# SW480 rereplic: inducers of DNA re-replication in SW480 colon cancer cells; AID 624297; SW480 DNA re-replication, Hoechst DNA content imaging, 48 h; Potency, µM (highest dose often 46.1 µM), without a hit: at the top dose re-replication activation, usual class: activators; actives 1.8% (n = 340,000); note: potency is the fitted concentration of half-maximal effect; % of control where 0% means no effect; nearly all actives have a fitted effect of over 55% in size
#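 250 cells/well; 23 nL cpd via pin tool; 48 hr, 37 C, 5% CO2; Hoechst 40 min; imager read of total nuclear intensity, ex 405/em 500-530 nm.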
# VP16 counter: inhibits Gal4-VP16 luciferase reporter, ROR gamma counter-screen | Drosophila S2 Gal4-VP16 UAS-luciferase, luminescence, 20 h | Potency, µM (series often up to 53.6 µM), without a hit: at the highest dose activity, negative = inhibition, most hits filed as inhibitors | actives 3.5% (n = 310,000) | AID 2546;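 note: Gal4-VP16 expression switched on by copper sulfate through the metallothionein promoter; potency is the fitted concentration of half-maximal effect; % is set by controls: 0 for no effect and ±100 for the full control effect; nearly all actives have a fitted effect of over 50% in size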
# Giardia killer: Giardia lamblia killing | Giardia lamblia trophozoite viability | activity change, % at 7.66 µM, hits read low | actives 0.15% (n = 340,000); in the data active = activity change below about -80%; inconclusive = between about -30% and that limit;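 note: parasites exposed to compound for two days anaerobically before the ATP read; % is set by controls: 0 for no effect and ±100 for the full control effect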
#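 Anaerobic 48 hrs incubation at 37 deg C of 100 trophozoites/well with test compounds; ATPLite 1-Step luminescence, 15-30 min RT, reports cellular ATP as viability.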
# MCF10A rereplic: induces DNA re-replication in MCF 10a normal breast cells | Potency, µM (series often up to 46.1 µM), without a hit: at the top dose activity, positive = re-replication, actives largely listed as activators | MCF 10A DNA re-replication, Hoechst nuclear intensity, 48 h | AID 624296 | actives 2.9% (n = 350,000); note: potency is the fitted concentration of half-maximal effect; % of control where 0% means no effect; nearly all actives have a fitted effect of over 50% in size
# RORg inh: ROR gamma (mouse) transcription inhibition | Drosophila S2 Gal4-RORgamma UAS-luciferase reporter, 20 h | Potency, µM (top dose mostly 53.6 µM), for the others: at the highest dose activity change, negative = inhibition, most hits filed as inhibitors | actives 5.4% (n = 310,000) | AID 2551; note: potency is the fitted concentration of half-maximal effect; % is set by controls: 0 for no effect and ±100 for the full control effect; nearly all actives have a fitted effect of over 60% in size
# Target sequence (P51450 whole entry, looked up, the tested form may be a part): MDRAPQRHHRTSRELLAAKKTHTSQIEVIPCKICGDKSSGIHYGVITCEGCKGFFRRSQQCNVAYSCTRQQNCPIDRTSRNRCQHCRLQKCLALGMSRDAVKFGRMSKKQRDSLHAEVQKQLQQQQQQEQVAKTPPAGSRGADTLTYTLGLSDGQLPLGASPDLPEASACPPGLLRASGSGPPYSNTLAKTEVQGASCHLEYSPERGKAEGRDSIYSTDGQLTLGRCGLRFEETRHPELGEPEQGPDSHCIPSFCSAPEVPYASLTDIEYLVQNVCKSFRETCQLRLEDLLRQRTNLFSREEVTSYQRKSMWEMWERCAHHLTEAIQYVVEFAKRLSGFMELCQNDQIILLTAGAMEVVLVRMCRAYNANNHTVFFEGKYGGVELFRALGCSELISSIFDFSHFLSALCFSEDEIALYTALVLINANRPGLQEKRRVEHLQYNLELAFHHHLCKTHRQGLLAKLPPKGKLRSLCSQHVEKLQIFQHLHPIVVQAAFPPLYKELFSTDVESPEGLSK
#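 Using a luciferase readout, inhibitors were identified by reduced reporter activity in Drosophila cells coexpressing a copper-inducible Gal4–ROR gamma fusion and UAS-driven Photinus luciferase, incubated 20 hr after 700 uM copper sulfate.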
# The depositor's hits bear a star; ? = inconclusive; · = not tested or not shown; [ ] = remark or other dose. Unless noted, calls come from the whole dose curve; as a rule, active = well fitted curve in the direction sought with a large enough effect; inconclusive = small, poorly fitted or top-dose-only effect, or another doubt; inactive = no such curve, though single readings can be large; an effect the other way counts as inactive or inconclusive.
SMILES,Chronic BCR inh,SW480 rereplic,VP16 counter,Giardia killer,MCF10A rereplic,RORg inh
O=C(Nc1ccc(Cl)cn1)C1COc2ccccc2O1 (centres undefined),?,-2.3%,?,8.9,0.9%,3.98µM*
CCN(C(=S)Nc1cc(S(=O)(=O)N2CCOCC2)ccc1Cl)c1cccc2ccccc12,-2.4%,19.4%,22.4µM*,-2.7,?,?
O=[N+]([O-])c1cccc(C2NCC(c3ccccc3Cl)c3c2[nH]c2ccccc32)c1 (centres undefined),?,?,2.8%,-10.2,?,13.9%
CCCCCCCCCCC(=O)NNC(=O)c1c(O)c2ccccc2n(CC)c1=O,-0.8%,·,-6.6%,·,·,2.1%
Cc1ccc(C)c(N2CN(Cc3ccco3)CNC2=S)c1,3.6%,-24.1%,10µM*,-4.8,-1.4%,6.31µM*
CC(=O)c1ccc(NC(=O)c2cc(CC(C)C)nc3ccccc23)cc1,?,-2.3%,8.1%,-0.3,0.82µM*,?
O=C(CN1CCCCC1)N1CCN(C(=O)CN2CCCCC2)CC1,3.0%,·,-4.9%,·,·,-16.6%
Cc1ccc[n+](C(C)C(=O)Nc2ccc(C)c(C)c2)c1 (centres undefined),-1.8%,-26.6%,-2.6%,-2.5,0.231µM*,5.8%
CCCCc1ccc(NC(=S)N2CCCC(C)C2)cc1 (centres undefined),-3.4%,-8.9%,?,-3.2,7.7%,5.01µM*
Cc1ccc(NC(=S)NCC2CCN(C(C)c3ccccc3)C2)cc1C (centres undefined),0.5%,-2.9%,?,-21.1,-0.4%,8.91µM*
CC(/C=N/n1c(-c2cc(C)[nH]n2)n[nH]c1=S)=C\c1ccccc1,2.5%,-5.4%,?,1.2,-7.9%,8.91µM*
NNC(=O)c1ccc(Cn2cc(Br)cn2)cc1,-3.8%,-4.4%,1.8%,-17.6,2.0%,-23.1%
Cc1cc(C=C2C(=O)CCCC2=O)c(C)n1-c1ccccc1,1.4%,-2.6%,-3.8%,2.9,16.1%,8.91µM*
Cc1ccc(NC(=O)CCOc2ccccc2C)cc1C,3.4%,5.3%,26.3%,48.2,19.8%,38.0%
CN(C)Cc1ccccc1Sc1ccccc1Br,-1.5%,-2.7%,-20.4%,7.9,2.2%,-20.6%
O=C(Nc1nnc(-c2ccc3c(c2)CCCC3)o1)c1ccc(Cl)cc1Cl,?,-9.4%,1.58µM*,-1.2,?,1.58µM*
Cn1c(C(=O)N2CCN(c3nc4ccccc4s3)CC2)cc2sccc21,-12.1%,6.0%,8.5%,2.8,1.0%,17.2%
C[C@H](NC(=O)c1nc[nH]c1C(=O)NC1CCN(C(=O)OC(C)(C)C)CC1)C(=O)OC(C)(C)C,0.0%,0.164µM*,11.2µM*,6.3,-0.6%,?
CN(C)/C=C/C(=O)c1nn(-c2ccc(F)cc2)ccc1=O,-0.4%,-7.5%,-9.2%,9.2,8.6%,-3.6%
C=CCOC(=O)N[C@H](/C(C(=O)OC)=C(\C)NCc1ccccc1)c1cccc(OC)c1,·,·,3.0%,·,·,-15.9%
Cc1nn(Cc2ccc(C(=O)Nc3ccccc3F)cc2)c(C)c1Cl,?,-7.3%,-5.4%,-19.9,23.1µM*,-3.4%
Cc1ccccc1NC(=O)c1cccc(NC(=O)c2ccco2)c1,?,-12.1%,4.2%,16.1,-2.4%,26.8%
COc1ccc(OC)c(-n2c(=S)[nH]c3cc(C(=O)N(C)Cc4ccccc4)ccc3c2=O)c1,?,-2.3%,?,3.5,0.5%,12.6µM*
COc1ccc(OCCn2cc(C=O)c3ccccc32)cc1,-19.7%,-6.9%,-23.2%,-7.6,?,?
O=C(Nc1cccc(F)c1)C1CCCCC1,-2.8%,-56.9%,·,-26.0,-1.8%,·
SMILES,Chronic BCR inh,SW480 rereplic,VP16 counter,Giardia killer,MCF10A rereplic,RORg inh
Cc1cccc(OCCOCCSc2ncccn2)c1,?,-3.7%,18.9%,0.1,0.8%,?
NC(=O)N/N=C\c1cc(Br)ccc1O,5.8%,6.7%,-21.6%,-12.5,0.8%,-16.1%
CC(C)(C)C(=O)N1CCN(c2ccnc3cc(Cl)ccc23)CC1,-9.4%,2.0%,-8.6%,2.4,-3.3%,35.5%
CCn1c(=NC(=O)CCS(=O)(=O)c2ccccc2)sc2cccc(OC)c21,5.3%,12.5%,15.8µM*,-8.3,10.7%,-10.7%
CCn1c(SCC(=O)NCCc2ccccc2)nc2c([nH]c3ccccc32)c1=O,-2.0%,12.6%,-0.9%,7.7,-1.5%,-2.2%
O=c1[nH]c2cc(Cl)c(O)cc2o1,·,·,-0.5%,·,·,40.0%
Cc1cccc(C)c1NC(=O)COC(=O)c1cc(-c2cccnc2)nc2ccccc12,6.8%,-0.2%,-11.3%,8.9,11.6µM*,-9.9%
CCc1ccc(/C=C2\SC(=S)N(CCCC(=O)Nc3nccs3)C2=O)cc1,?,?,-11.5%,-2.9,-2.6%,0.562µM*
COc1ccccc1CNc1cc(-c2c(C)noc2C)ncn1,·,·,9.6%,·,·,10.6%
COc1cc(/C=C/c2ccc3cccc(O)c3n2)cc(OC)c1OC,?,17.3%,?,-3.3,?,?
Cc1cc(C(F)(F)F)n2nc(-c3cccs3)cc2n1,8.7%,7.5%,-10.0%,-3.1,-1.5%,-2.1%
O=C(CN1CCN(c2cccc(Cl)c2)CC1)NC1CCCc2ccccc21 (centres undefined),?,1.0%,-4.5%,7.4,20.6µM*,30.4%
NS(=O)(=O)c1ccc(CNC(=O)c2cc(=O)[nH]c3ccccc23)cc1,2.3%,-2.0%,-3.4%,1.7,-0.1%,-0.9%
CCOC(=O)c1c(N2C(=O)C=CC2=O)sc(C)c1C,?,9.2µM*,-11.1%[0.365 µM],-2.9,2.91µM*,4.47µM*
O=C(CNS(=O)(=O)c1ccc(Br)s1)NCc1ccc(F)cc1,-14.0%,-4.7%,-5.1%,6.1,8.8%,32.6%
CCn1c2ccccc2c2cc(C3N=C(N)Nc4nc5ccccc5n43)ccc21 (centres undefined),2.2%,16.1%,-2.6%,4.3,20.6µM*,39.2%
Cc1ccc(-c2nc(-c3ccccc3)no2)c(Cl)c1,-11.7%,3.3%,7.08µM*,?,13.7%,10µM*
CCOc1cc(NC(=O)C2CCCCC2)c(OCC)cc1NC(=O)c1ccco1,2.4%,-6.5%,-5.9%,11.1,-1.4%,18.8%
CCOc1ccc(NS(=O)(=O)c2ccc3[nH]cc(C(=O)N(CC)CC)c(=O)c3c2)cc1,?,-2.9%,-8.9%,6.7,-1.4%,19.8%
CCCCn1c(N)c(N(CC(C)C)C(=O)c2ccc3c(c2)NC(=O)C(C)S3)c(=O)[nH]c1=O (centres undefined),0.0%,-4.2%,-8.7%,6.6,6.9%,5.0%
CN1CCN(c2nc(NCc3ccco3)nc(N)c2[N+](=O)[O-])CC1,-8.6%,13µM*,-9.4%,-9.5,?,20.5%
CC(C)(C)c1cc2cccnc2n1Cc1cccc(Cl)c1,?,1.5%,-6.8%[0.365 µM],-4.4,1.4%,2.24µM*
